Assay results reported in PubChem BioAssay (NCI).
This is part of a sample that, as a whole, favours compounds with a hit. Of some 83,000 tested, about 20% had one in any assay.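 Values shown are percent growth following 48 h exposure of cells in 96-well plates to a single concentration of compound; below 10 was considered active.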 The source made the active and inactive calls.

Assays:
Experiment in all cases: NCI-60 one-dose screen, 48 h (100 = growth as untreated, 0 = no growth, -100 = all killed)
Conditions in all cases: 10 µM unless noted
HCT-15 colon = test system: HCT-15 colon
HT29 colon = test system: HT29 colon
SNB-19 CNS = test system: SNB-19 CNS
U251 CNS = test system: U251 CNS
PC-3 prostate = test system: PC-3 prostate
UACC-62 melanoma = test system: UACC-62 melanoma
LOX IMVI melanoma = test system: LOX IMVI melanoma
SK-MEL-28 melanoma = test system: SK-MEL-28 melanoma
SK-MEL-2 melanoma = test system: SK-MEL-2 melanoma
EKVX NSCLC = test system: EKVX NSCLC
SN12C renal = test system: SN12C renal
UO-31 renal = test system: UO-31 renal
TK-10 renal = test system: TK-10 renal
ACHN renal = test system: ACHN renal
CAKI-1 renal = test system: CAKI-1 renal
A498 renal = test system: A498 renal
CCRF-CEM leukemia = test system: CCRF-CEM leukemia
MOLT-4 leukemia = test system: MOLT-4 leukemia
SK-MEL-5 melanoma = test system: SK-MEL-5 melanoma

Measured: growth

CN(C)CCCN(c1nc(C(Cl)(Cl)Cl)ns1)c1nc(C(Cl)(Cl)Cl)ns1
inactive: HCT-15 colon 41.2% | SNB-19 CNS 64.2% | U251 CNS 27.4% | PC-3 prostate 22.2% | SK-MEL-28 melanoma 51.9% | SK-MEL-2 melanoma 47% | EKVX NSCLC 55.1% | SN12C renal 41.8% | TK-10 renal 63.5% | ACHN renal 54.6% | CAKI-1 renal 43.9% | A498 renal 73.7% | CCRF-CEM leukemia 30.3%
active: HT29 colon 0.235% | UACC-62 melanoma 1.86% | LOX IMVI melanoma -31.4% | UO-31 renal -84.7% | MOLT-4 leukemia 3.33%

CC(C)(C)c1[nH]nc2c1C(c1cc3ccccc3[nH]c1=O)Nc1cc(C(=O)Nc3ccc(Cl)cc3)ccc1N2 (centres undefined)
inactive: HCT-15 colon 98.8% | HT29 colon 91.3% | SNB-19 CNS 90.5% | U251 CNS 60.5% | PC-3 prostate 61.4% | SK-MEL-5 melanoma 70.2% | UACC-62 melanoma 73.1% | SK-MEL-28 melanoma 81.7% | SK-MEL-2 melanoma 77.9% | SN12C renal 71.1% | UO-31 renal 83.8% | TK-10 renal 105% | ACHN renal 84.2% | CAKI-1 renal 94.9% | A498 renal 66.3% | MOLT-4 leukemia 18.5%

COc1ccc(/C=C2\Oc3cc(OCCCN4CCCC4)ccc3C2=O)c(OC)c1
active: LOX IMVI melanoma -27.7%
inactive: HCT-15 colon 17.8% | HT29 colon 10.2% | SNB-19 CNS 74.4% | U251 CNS 54.4% | PC-3 prostate 66.8% | UACC-62 melanoma 99.3% | SK-MEL-28 melanoma 105% | SK-MEL-2 melanoma 103% | EKVX NSCLC 96.1% | SN12C renal 91.8% | UO-31 renal 74.9% | TK-10 renal 103% | ACHN renal 91.4% | CAKI-1 renal 91.9% | MOLT-4 leukemia 32.7%

COc1cc(-c2nc(N=Nc3c(O)[nH]c4ccc(Br)cc34)[nH]c(=O)c2C#N)cc(OC)c1OC
inactive: HCT-15 colon 98.6% | HT29 colon 106% | SNB-19 CNS 100% | U251 CNS 99.7% | PC-3 prostate 98.8% | UACC-62 melanoma 96.1% | LOX IMVI melanoma 98.2% | SK-MEL-28 melanoma 111% | SK-MEL-2 melanoma 102% | EKVX NSCLC 100% | SN12C renal 97.4% | UO-31 renal 90% | TK-10 renal 111% | ACHN renal 101% | CAKI-1 renal 91.1% | MOLT-4 leukemia 96.2%

CN1C(=O)N(C)C2C1NN=c1s/c(=C\c3cccnc3)c(=O)n12 (centres undefined)
inactive: HCT-15 colon 42.2% | HT29 colon 49.1% | SNB-19 CNS 81.4% | U251 CNS 90.2% | PC-3 prostate 65.9% | UACC-62 melanoma 68.6% | LOX IMVI melanoma 80.1% | SK-MEL-28 melanoma 81.5% | SK-MEL-2 melanoma 97.3% | EKVX NSCLC 89.6% | SN12C renal 93.5% | UO-31 renal 66.5% | TK-10 renal 109% | ACHN renal 92.3% | CAKI-1 renal 57.6% | CCRF-CEM leukemia 79.8% | MOLT-4 leukemia 88.7%

CCN(CC)c1ccc(/C=C2\Oc3ccc(O)c(I)c3C2=O)cc1
inactive: HCT-15 colon 37% | HT29 colon 72.4% | SNB-19 CNS 49.7% | U251 CNS 49.1% | PC-3 prostate 52.8% | UACC-62 melanoma 49.8% | LOX IMVI melanoma 34.2% | SK-MEL-28 melanoma 74.3% | SK-MEL-2 melanoma 62.3% | EKVX NSCLC 73.3% | SN12C renal 76.9% | UO-31 renal 46.3% | TK-10 renal 74.2% | ACHN renal 54.9% | CAKI-1 renal 68.4% | CCRF-CEM leukemia 13.3% | MOLT-4 leukemia 16.4%

COc1ccc(C(=O)N2NC(=O)/C(=C/c3ccc(Br)cc3)N=C2c2ccccc2)cc1
inactive: HCT-15 colon 94.8% | HT29 colon 93.2% | SNB-19 CNS 87.4% | U251 CNS 72.9% | SK-MEL-5 melanoma 93.8% | UACC-62 melanoma 68.3% | LOX IMVI melanoma 87.9% | SK-MEL-28 melanoma 94.5% | EKVX NSCLC 95.7% | SN12C renal 74.1% | UO-31 renal 92.8% | TK-10 renal 107% | ACHN renal 87.8% | CAKI-1 renal 96.9% | A498 renal 83.5% | MOLT-4 leukemia 17.3%

CCN1C(=O)N(CC)C2C1NN=c1s/c(=C\c3cccnc3)c(=O)n12 (centres undefined)
active: HT29 colon 8.17%
inactive: HCT-15 colon 18.9% | SNB-19 CNS 29.2% | U251 CNS 19.1% | PC-3 prostate 21.3% | UACC-62 melanoma 30.7% | LOX IMVI melanoma 46% | SK-MEL-28 melanoma 51.8% | SK-MEL-2 melanoma 51.5% | EKVX NSCLC 45.5% | SN12C renal 45.2% | UO-31 renal 46.8% | TK-10 renal 80.7% | ACHN renal 42.9% | CAKI-1 renal 47.5% | CCRF-CEM leukemia 14.1% | MOLT-4 leukemia 26.5%

CSc1nc2c(c(=O)[nH]1)C(c1ccc(C)cc1)C=C(C(=O)O)N2 (centres undefined)
inactive: HCT-15 colon 105% | HT29 colon 118% | SNB-19 CNS 133% | U251 CNS 109% | PC-3 prostate 109% | SK-MEL-5 melanoma 102% | UACC-62 melanoma 129% | SK-MEL-28 melanoma 99.9% | SK-MEL-2 melanoma 120% | SN12C renal 120% | UO-31 renal 88.1% | TK-10 renal 118% | ACHN renal 106% | CAKI-1 renal 88.6% | A498 renal 93.1% | MOLT-4 leukemia 119%

S=C(S)NCCc1c[nH]c2ccccc12
inactive: HCT-15 colon 97.2% | HT29 colon 110% | SNB-19 CNS 96.3% | U251 CNS 108% | PC-3 prostate 91.4% | UACC-62 melanoma 88.4% | LOX IMVI melanoma 87.2% | SK-MEL-28 melanoma 113% | SK-MEL-2 melanoma 99.6% | EKVX NSCLC 100% | SN12C renal 91.8% | UO-31 renal 62.8% | TK-10 renal 128% | ACHN renal 101% | CAKI-1 renal 81.2% | CCRF-CEM leukemia 81.5% | MOLT-4 leukemia 93.6%

C=C1CCC2C(C)(CO)C(O)CCC2(C)C1C/C=C1/C(=O)OCC1Oc1ccccc1C (centres undefined)
active: LOX IMVI melanoma 2.56%
inactive: HCT-15 colon 55.9% | HT29 colon 42.8% | U251 CNS 88.4% | PC-3 prostate 86.3% | SK-MEL-5 melanoma 93.6% | UACC-62 melanoma 77.3% | SK-MEL-28 melanoma 98% | SK-MEL-2 melanoma 87.5% | EKVX NSCLC 101% | SN12C renal 85.9% | UO-31 renal 93% | TK-10 renal 136% | ACHN renal 91.6% | CAKI-1 renal 95.8% | A498 renal 108% | CCRF-CEM leukemia 20.3% | MOLT-4 leukemia 92.5%

CC(C)(C)n1cc(-c2ccnc(NCCCNS(=O)(=O)c3ccc(Cl)cc3)c2)c(-c2cccc(O)c2)n1
inactive: EKVX NSCLC 20.5% | SN12C renal 18.1% | UO-31 renal 11% | TK-10 renal 43.7% | CAKI-1 renal 19.2%
active: HCT-15 colon -65.3% | HT29 colon -49.3% | U251 CNS -43.7% | PC-3 prostate -0.444% | SK-MEL-5 melanoma -87.8% | UACC-62 melanoma -2.46% | LOX IMVI melanoma -88.4% | SK-MEL-28 melanoma -67.1% | SK-MEL-2 melanoma -64% | ACHN renal 8.91% | A498 renal -8.44% | CCRF-CEM leukemia 8.5% | MOLT-4 leukemia -17.3%

COc1cc(-c2nc(-c3nc4ccc(Cl)cc4[nH]3)cc3c2[nH]c2ccccc23)cc(OC)c1OC
inactive: HCT-15 colon 72.8% | HT29 colon 75% | SNB-19 CNS 79.9% | U251 CNS 80.1% | PC-3 prostate 53.2% | UACC-62 melanoma 33.6% | LOX IMVI melanoma 67.8% | SK-MEL-28 melanoma 99.8% | SK-MEL-2 melanoma 62% | SN12C renal 66.1% | UO-31 renal 41.7% | TK-10 renal 93.6% | ACHN renal 66.4% | CAKI-1 renal 83.7% | A498 renal 78% | CCRF-CEM leukemia 46.5% | MOLT-4 leukemia 34.4%

CC(C)(C)NCCC(O)c1cc2c(Cl)cc(Cl)cc2c2cc(C(F)(F)F)ccc12 (centres undefined)
inactive: A498 renal 16.5%
active: HCT-15 colon -70.5% | HT29 colon -80.3% | U251 CNS -94.2% | PC-3 prostate -92.3% | SK-MEL-5 melanoma -63.2% | UACC-62 melanoma -77.3% | LOX IMVI melanoma -70.7% | SK-MEL-28 melanoma -91.6% | SK-MEL-2 melanoma -69.5% | EKVX NSCLC -63.9% | SN12C renal -80.1% | UO-31 renal -88.8% | TK-10 renal -85.7% | ACHN renal -75.9% | CAKI-1 renal -68.2% | CCRF-CEM leukemia -50.7% | MOLT-4 leukemia -61.9%

Cc1[nH]c2ccc(F)cc2c1CCNC(=O)C1CCN(C(=O)c2ccccc2)CC1
inactive: HCT-15 colon 94.4% [25 µM] | HT29 colon 95.2% [25 µM] | SNB-19 CNS 86.3% [25 µM] | U251 CNS 90.7% [25 µM] | PC-3 prostate 71% [25 µM] | SK-MEL-5 melanoma 76% [25 µM] | UACC-62 melanoma 82.5% [25 µM] | SK-MEL-28 melanoma 96.4% [25 µM] | SK-MEL-2 melanoma 98.9% [25 µM] | EKVX NSCLC 77.9% [25 µM] | SN12C renal 94.5% [25 µM] | UO-31 renal 67.6% [25 µM] | TK-10 renal 91.1% [25 µM] | ACHN renal 97% [25 µM] | A498 renal 56.2% [25 µM] | MOLT-4 leukemia 88% [25 µM]

O=C1c2c(c3c4ccccc4n(CCCCCCBr)c3c3[nH]c4ccccc4c23)C(=O)N1O
active: HCT-15 colon 7.75% | HT29 colon -19.7% | PC-3 prostate 4.24% | SK-MEL-5 melanoma -69.5% | LOX IMVI melanoma -70.2% | SK-MEL-2 melanoma -19.4% | SN12C renal 8.36% | UO-31 renal 0.628% | ACHN renal 4.33% | A498 renal -9.63% | CCRF-CEM leukemia 3.53% | MOLT-4 leukemia 0.344%
inactive: SNB-19 CNS 24.2% | U251 CNS 10.9% | EKVX NSCLC 19.8% | TK-10 renal 18.1%

COc1cccc(/C=C2\Oc3cc(OCCCN4CCCC4)ccc3C2=O)c1
inactive: HCT-15 colon 19.3% | HT29 colon 17.8% | SNB-19 CNS 87.9% | U251 CNS 75.6% | PC-3 prostate 69% | UACC-62 melanoma 96.7% | LOX IMVI melanoma 20.6% | SK-MEL-28 melanoma 100% | SK-MEL-2 melanoma 107% | EKVX NSCLC 85.3% | SN12C renal 85.2% | UO-31 renal 58.2% | TK-10 renal 93.3% | ACHN renal 93% | CAKI-1 renal 85.5% | MOLT-4 leukemia 59.5%
active: CCRF-CEM leukemia 1.85%

CCN(CC)c1ccc(CNc2ccnc3ccccc23)cc1
active: SK-MEL-5 melanoma 8.05%
inactive: HCT-15 colon 58.6% | HT29 colon 24.8% | U251 CNS 52.4% | PC-3 prostate 42.4% | UACC-62 melanoma 76.4% | LOX IMVI melanoma 54.7% | SK-MEL-28 melanoma 80.4% | SK-MEL-2 melanoma 79.3% | EKVX NSCLC 45.3% | SN12C renal 64% | UO-31 renal 31.6% | TK-10 renal 60% | ACHN renal 75.8% | CAKI-1 renal 61.9% | A498 renal 48.2% | CCRF-CEM leukemia 53.3% | MOLT-4 leukemia 51.7%
